Inconclusive results are not listed. Calls of active or inactive are those of the source. The calls were made as follows, unless noted: active = hit-call score of the fitted dose curve at least 0.9, where 1 is the maximum; inactive = score below 0.9.
How the values were obtained:
[1] = CCTE_Simmons_MITO_max_resp_rate: CCTE's HepG2 Seahorse XF Respirometric Screening Assay at Maximal Respiratory State [uncoupled], Simmons Lab (AID 2284002); conditions: actives raise or lower the signal
How it was run: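 Maximal respiration in HepG2 cells is recorded as OCR by Seahorse XF following FCCP injection. Compounds span 125 nM–100 uM final; activity is called in either direction against DMSO.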

[2] = CCTE_Simmons_MITO_inhib_resp_rate: CCTE's HepG2 Seahorse XF Respirometric Screening Assay at Inhibited Respiratory State [full ETC block], Simmons Lab (AID 2284006); conditions: actives raise or lower the signal
How it was run: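 HepG2 cells on Seahorse XF96; oxygen consumption measured after test compound, then FCCP, then rotenone/antimycin A injections over 72 min. Test chemicals at 7 concentrations, 125 nM–100 uM final. OCR fitted bidirectionally versus DMSO.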

[3] = CCTE_Harrill_HTTr_Viability_MCF7: CCTE's 6-hour Cell Viability Assessment for the High-Throughput Transcriptomics (HTTr) Platform, in MCF-7 cells cultured in DMEM + 10% fetal bovine serum, Harrill Lab (AID 2284010)
How it was run: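 Membrane integrity was scored by high-content imaging of propidium iodide dye exclusion after a 6 h exposure across an eight-point dilution series. Data were fitted bidirectionally relative to DMSO as negative control and baseline.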

[4] = CCTE_Harrill_HTTr_Apoptosis_MCF7: CCTE's 6-hour Apoptosis Assessment for the High-Throughput Transcriptomics (HTTr) Platform, in MCF-7 cells cultured in DMEM + 10% fetal bovine serum, Harrill Lab (AID 2284011)
How it was run: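 Cells are dosed with test chemicals at eight concentrations and imaged 6 hours later for caspase-3/7 activity using a green fluorogenic detection reagent. Activity is fitted in both directions against DMSO controls.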

[5] = CCTE_Simmons_MITO_viability: CellTiter-Glo Viability Assessment for CCTE's HepG2 Seahorse XF Respirometric Screening Assay [post-hoc], Simmons Lab (AID 2284007; active = hit-call score of the fitted dose curve at least 0.9, where 1 is the maximum)
How it was run: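 HepG2 cells from the Seahorse XF respirometry run were exposed 90 min to a 7-point series, 125 nM–100 uM final, DMSO vehicle; ATP content then read by luciferase luminescence. Three biological replicates, technical singles; loss of signal fitted versus DMSO.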

[6] = CCTE_Shafer_MEA_acute_spike_number: CCTE's Neural Acute Assay for Total Number of Spikes, Shafer Lab (AID 2284008);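 as to AC50: curve fitted for decrease in spike count so AC50 reflects inhibitors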
How it was run: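 Cortical neurons from rat, matured to DIV 13 or 15 on microelectrode arrays, are recorded at 37 C before and during 40-min exposure to 0.03-40 uM compound. Wells need >/= 10 active electrodes.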

[7] = CCTE_Shafer_MEA_acute_firing_rate_mean: CCTE's Neural Acute Assay for Mean Firing Rate, Shafer Lab (AID 2284009);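 also: analyzed for loss of signal so actives lower firing rate relative to DMSO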
How it was run: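 Rat primary cortical neurons on 48-well MEA plates, dosed at 0.03-40 uM on DIV 13 or 15; 40 min spontaneous activity recorded at 37 C before and after compound. Spike rate per electrode averaged per well, expressed as percent change from baseline.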

[8] = CCTE_Harrill_HTTr_CellCount_MCF7: CCTE's Cell Proliferation Assessment for the High-Throughput Transcriptomics (HTTr) Platform, Harrill Lab (AID 2284012; active = hit-call score of the fitted dose curve at least 0.9, where 1 is the maximum;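 also: cells exposed to compound for six hours; intended direction is loss of nuclei count meaning fewer cells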)
How it was run: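 MCF-7 cells were exposed for 6 h to an eight-point dilution series; Hoechst-labeled nuclei were counted by high content imaging. Curves were fitted bidirectionally against DMSO as negative control and baseline, with signal loss indicating reduced cell count.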

[9] = CCTE_Shafer_MEA_acute_burst_number: CCTE's Neural Acute Assay for Single-Electrode Bursts, Shafer Lab (AID 2284013)
How it was run: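 Primary rat cortical neurons on 16-electrode MEA wells, treated on DIV 13 or 15 with compound at 0.03-40 uM. Single-electrode burst count from 40-min recordings at 37 C before and after exposure; percent change from baseline per well, DMSO negative control.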

[10] = CCTE_Shafer_MEA_acute_burst_duration_mean: CCTE's Neural Acute Assay for Mean Burst Duration, Shafer Lab (AID 2284014);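 also: hits are decreases in mean burst duration relative to DMSO controls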
How it was run: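 Rat primary cortical neurons on 48-well MEA, treated at DIV 13 or 15 with 0.03-40 uM in at least 3 wells. Value is percent change in mean burst duration, comparing 40 min recordings at 37 C before and during exposure.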

[11] = CCTE_Shafer_MEA_acute_interburst_interval_mean: CCTE's Neural Acute Assay for Mean Interburst Interval, Shafer Lab (AID 2284016);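 also: percent change of mean interburst interval versus each well's own pre-dose baseline; curves fitted for decrease in interburst interval relative to DMSO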
How it was run: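 Percent change in mean single-electrode interburst interval was calculated per well from 40 min recordings before and after compound (0.03-40 uM). Recordings were made at 37 C on rat cortical cultures at DIV 13 or 15, with spikes detected at 8x rms threshold.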

[12] = CCTE_Shafer_MEA_acute_burst_percentage_mean: CCTE's Neural Acute Assay for Percentage of Spikes in a Burst, Shafer Lab (AID 2284017)
How it was run: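 Well-level mean burst percentage from a 40-min recording after compound (0.03-40 uM) expressed as percent change from a 40-min baseline at 37C. Cultures: primary rat cortical neurons on MEA, dosed on DIV 13 or 15; fitted downward relative to DMSO.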

[13] = CCTE_Shafer_MEA_acute_burst_percentage_std: CCTE's Neural Acute Assay for Standard Deviation of Burst Percentage, Shafer Lab (AID 2284018);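 also: fitted in the negative direction so actives lower burst percentage SD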
How it was run: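 Rat primary cortical neurons on 48-well MEAs, DIV 13 or 15, 37 C. 40-min baseline then 40-min recording with compound (0.03-40 uM); well-level SD of per-electrode burst spike percentage, expressed as percent change from baseline.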

[14] = CCTE_Shafer_MEA_acute_per_network_burst_spike_number_std: CCTE's Neural Acute Assay for Standard Deviation of Number of Spikes in a Network Burst, Shafer Lab (AID 2284020);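 also: fitted for decrease in spike-number SD versus DMSO so actives lower it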
How it was run: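 Rat primary cortical neurons on 48-well MEA (16 electrodes/well), treated DIV 13 or 15 at 0.03-40 uM, ≥3 wells per compound. 40 min recordings at 37 C before and after dosing; value is percent change in network-burst spike-number SD, negative direction vs DMSO.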

[15] = CCTE_Shafer_MEA_acute_per_network_burst_electrodes_number_mean: CCTE's Neural Acute Assay for Mean Number of Electrodes in a Network Burst, Shafer Lab (AID 2284021);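 also: curves fitted for decreases only so hits reduce electrodes per burst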
How it was run: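 Cultures of rat cortex neurons were exposed on DIV 13 or 15 to compounds at 0.03-40 uM in at least three wells each. Activity over 40 min before and 40 min after exposure at 37 C gave the percent change in electrodes per network burst.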

[16] = CCTE_Shafer_MEA_acute_network_burst_percentage: CCTE's Neural Acute Assay for Percentage of Network Bursts, Shafer Lab (AID 2284022);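 also: curves fitted for loss so actives lower network burst percentage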
How it was run: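 Cortical neurons from rat were grown over microelectrode arrays and used on day 13 or 15 in vitro. Wells with at least 10 active electrodes received test chemical at 0.03-40 uM. Activity during 40 min of exposure was compared with the preceding 40-min baseline.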

[17] = CCTE_Shafer_MEA_acute_cross_correlation_HWHM: CCTE's Neural Acute Assay for Cross Correlation at Half Width at Half Maximum, Shafer Lab (AID 2284026);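 also: spontaneous network firing of rat primary cortical neurons on multiwell microelectrode arrays; percent change per well from pre-dose baseline in spike cross-correlogram half width; hits are a decrease in cross-correlogram half width relative to DMSO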
How it was run: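 Primary cortex (rat), MEA, DIV 13/15; compound 0.03-40 uM; 40 min pre + 40 min post at 37 C; spike threshold 8x rms; wells need ≥10 active electrodes; endpoint = % change in cross-correlogram HWHM vs baseline, DMSO negative control.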

[18] = CCTE_Shafer_MEA_acute_synchrony_index: CCTE's Neural Acute Assay for Synchrony, Shafer Lab (AID 2284027);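 also: network synchrony index of spontaneous spiking in primary rat cortical neurons on MEAs; fitted for loss of signal so actives lower synchrony relative to DMSO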
How it was run: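 Primary rat cortical neurons on 16-electrode MEA wells were recorded 40 min at baseline (DIV 13 or 15) and 40 min after compound (0.03-40 uM) at 37 C. Synchrony index (0-1) expressed as percent change from baseline, versus DMSO.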

Measured: AC50

O=C(CCCCCCCCc1cccnc1)N1CCC(C=C(c2ccccc2)c2ccccc2)CC1
inactive: [1] | [2] | [3] | [4]

C=CCCCCCCCCC(=O)O
inactive: [1] | [2] | [5]

CC(=O)OC[C@H]1O[C@@](COC(C)=O)(O[C@H]2O[C@H](COC(C)=O)[C@@H](OC(C)=O)[C@H](OC(C)=O)[C@H]2OC(C)=O)[C@@H](OC(C)=O)[C@@H]1OC(C)=O
inactive: [3] | [4]

O=C(O)CC(O)C(=O)O (configuration not stated)
inactive: [3] | [4]

CC(C)CCO
inactive: [3] | [4]

O=C(O)c1cc(N=Nc2ccc(S(=O)(=O)Nc3ccccn3)cc2)ccc1O
active: [6] 8.07 nM | [7] 8.18 nM | [9] 29.9 nM
not listed: [1] | [2] | [5]
inactive: all other assays above

CCCCC(CC)COC(=O)CCCCCCCCC(=O)OCC(CC)CCCC (configuration not stated)
not listed: [1] | [2] | [5] | [8]
inactive: all other assays above

Cn1cnc([N+](=O)[O-])c1Sc1ncnc2nc[nH]c12
not listed: [1] | [2] | [5]
inactive: all other assays above

Reference: PubChem BioAssay (EPA / NIEHS)
